Inconclusive results are not listed. A call without a number means that no potency is given here. Values without a mark were called inactive. Activity calls are given as the source filed them. The call rests on the fitted dose curve.
test: Cytotoxicity counterscreen for inhibitors of SARS-CoV-2 cell entry (AID 1645845); conditions: cell viability (SARS-CoV-2 entry assay cells); series mostly up to 57.1 µM; activity change, negative = cytotoxicity: at the top concentration; further: nearly all actives have a fitted effect of over 50% in size
In short: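 HEK293-ACE2 cells (Expi293F stably expressing human ACE2) seeded overnight, then compound for 1 h plus 48 h at 37C. Viability as ATP content by luminescence; normalized to wells with cells and media-only wells.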

Row | SMILES | Potency | activity change, negative = cytotoxicity | outcome
1 | CCOC(=O)C1=C[C@@H](OC(CC)CC)[C@H](NC(C)=O)[C@@H](N)C1 | inactive | – | –
2 | O=c1[nH]c(=O)n([C@H]2C[C@H](O)[C@@H](CO)O2)cc1Br | – | -13.3% | –
3 | CC(C)(O/N=C(\C(=O)N[C@@H]1C(=O)N2C(C(=O)[O-])=C(C[n+]3ccccc3)CS[C@H]12)c1csc(N)n1)C(=O)O | – | – | inactive [at 27.1 µM]
4 | c1ccc2c(c1)CCCC2C1=NCCN1 (stereo not drawn) | – | – | inactive
5 | O=C(O)Cc1sc(-c2ccccc2)nc1-c1ccc(Cl)cc1 | – | – | inactive
6 | C=CCN1C[C@H](C(=O)N(CCCN(C)C)C(=O)NCC)C[C@@H]2c3cccc4[nH]cc(c34)C[C@H]21 | – | – | inactive
7 | NS(=O)(=O)c1ccc(Cl)c(S(N)(=O)=O)c1 | – | – | inactive
8 | Nc1cc(C(Cl)=C(Cl)Cl)c(S(N)(=O)=O)cc1S(N)(=O)=O | inactive | – | –
9 | CC(CC(C#N)(c1ccccc1)C(C)C)N(C)C (stereo not drawn) | – | – | inactive
10 | NCc1ccc(S(N)(=O)=O)cc1 | – | – | inactive
11 | C=CC1=C(C(=O)O)N2C(=O)[C@@H](NC(=O)/C(=N\O)c3csc(N)n3)[C@H]2SC1 (stereo in doubt) | – | -11.3% | –
12 | CCOC(=O)C1=C(C)NC(C)=C(C(=O)OC)C1c1cccc([N+](=O)[O-])c1 (stereo not drawn) | – | 4.91% | –
13 | Cn1c(=O)c2[nH]c(Br)nc2n(C)c1=O | – | – | inactive
14 | COC(=O)C(c1ccccc1)C1CCCCN1 (stereo not drawn) | – | -20.5% | –
15 | N#Cc1ccc2c(c1)N(CCCN1CCC(O)CC1)c1ccccc1S2 | – | -26.9% | –
16 | CCCCCC=CCC=CCCCCCCCC(=O)OCC | – | 0.856% | –
17 | CC(=O)OCC(=O)[C@H]1CC[C@H]2[C@@H]3CCC4=CC(=O)CC[C@]4(C)[C@H]3CC[C@]12C | – | -9.19% | –
18 | Nc1ccc(S(=O)(=O)Nc2ccccn2)cc1 | – | – | inactive
19 | CN[C@@H]1[C@@H](O)[C@@H](O[C@@H]2[C@H](O)[C@H](O[C@H]3OC(CN)=CC[C@H]3N)[C@@H](N)C[C@H]2N)OCC1(C)O (stereo partly drawn) | – | – | inactive

Row | SMILES | Potency | activity change, negative = cytotoxicity | outcome
20 | CNCCCCOc1ccccc1Cc1ccccc1 | – | – | inactive
21 | CN(C)CCc1c[nH]c2ccc(Cn3cncn3)cc12 | – | – | inactive
22 | NC(=O)N1c2ccccc2C=Cc2ccccc21 | – | – | inactive
23 | CCCCCCCCCCCCCCCCOP(=O)([O-])OCC[N+](C)(C)C | – | -1.14% | –
24 | CCN(CC)C(=O)/C(C#N)=C/c1cc(O)c(O)c([N+](=O)[O-])c1 | – | -2.36% | –
25 | COC(=O)c1ccc(O)cc1 | – | – | inactive
26 | CC(C)[C@H]1C(=O)N2CCC[C@H]2[C@]2(O)O[C@](NC(=O)[C@@H]3C[C@@H]4c5cccc6[nH]cc(c56)C[C@H]4N(C)C3)(C(C)C)C(=O)N12 | – | – | inactive
27 | O=C1CC[C@H](C(=O)N2CCCCC2)N1 | – | – | inactive
28 | NC(=O)NC1N=C([O][Al])NC1=O (stereo not drawn) | – | – | inactive
29 | N[C@@H](CCC(=O)N[C@@H](CS)C(=O)NCC(=O)O)C(=O)O | – | 3.86% [at 27.1 µM] | –
30 | NCCCNCCSP(=O)(O)O | – | -16.9% [at 11.3 µM] | –
31 | CO[C@H]1C[C@@H]2CC[C@@H](C)[C@@](O)(O2)C(=O)C(=O)N2CCCC[C@@H]2C(=O)O[C@H]([C@@H](C)C[C@@H]2CC[C@H](O)[C@H](OC)C2)CC(=O)[C@H](C)C=C(C)[C@@H](O)[C@@H](OC)C(=O)[C@H](C)C[C@H](C)C=CC=CC=C1C | – | -23.9% | –
32 | Cc1ccc(C(C)C)cc2c(C)ccc1-2 | – | – | inactive
33 | CN(C)CCOC(=O)COc1ccc(Cl)cc1 | – | – | inactive
34 | CNC(=O)c1c(I)c(NC(C)=O)c(I)c(C(=O)O)c1I | – | 2.62% | –
35 | O=C(NCC(O)CO)c1c(I)c(C(=O)NCC(O)CO)c(I)c(N(CCO)C(=O)CO)c1I (stereo not drawn) | – | – | inactive
36 | O=C(O)[C@H](O)c1ccccc1 | – | 4.04% | –
37 | CCOC(=O)c1ccccc1O | – | – | inactive
38 | CCCCCN(CCCOC)C(=O)C(CCC(=O)O)NC(=O)c1ccc(Cl)c(Cl)c1 (stereo not drawn) | – | 1.95% | –
